In PubChem BioAssay (NCI):
This is part of a sample that, as a whole, favours compounds with a hit. Of some 83,000 tested, about 20% had one in any assay.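 Plates (96-well) were seeded with cells, treated with compound at one concentration, and incubated for 48 hours before percent growth was determined.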 Calls of active or inactive are those of the source. Rule for the calls: active = growth percent below 10; inactive = the rest.

Tests used:
Test in all cases: NCI-60 one-dose screen, 48 h (100 = growth as untreated, 0 = no growth, -100 = all killed)
Conditions in all cases: 10 µM
SK-MEL-2 melanoma = system: SK-MEL-2 melanoma
EKVX NSCLC = system: EKVX NSCLC
UO-31 renal = system: UO-31 renal
TK-10 renal = system: TK-10 renal
ACHN renal = system: ACHN renal
CAKI-1 renal = system: CAKI-1 renal
A498 renal = system: A498 renal
CCRF-CEM leukemia = system: CCRF-CEM leukemia
MOLT-4 leukemia = system: MOLT-4 leukemia
SR leukemia = system: SR leukemia
RPMI-8226 leukemia = system: RPMI-8226 leukemia
OVCAR-8 ovarian = system: OVCAR-8 ovarian
OVCAR-5 ovarian = system: OVCAR-5 ovarian
OVCAR-4 ovarian = system: OVCAR-4 ovarian
SK-OV-3 ovarian = system: SK-OV-3 ovarian
IGROV1 ovarian = system: IGROV1 ovarian
OVCAR-3 ovarian = system: OVCAR-3 ovarian
HS 578T breast = system: HS 578T breast
NCI/ADR-RES ovarian = system: NCI/ADR-RES ovarian
SN12C renal = system: SN12C renal

Measured: growth

Cc1cc(C(F)(F)F)ccc1C(=O)Nc1sc2c(c1C#N)CCC(=O)C2
inactive: A498 renal 85.2%
active: SK-MEL-2 melanoma -38.4% | EKVX NSCLC -25.5% | UO-31 renal -98% | TK-10 renal -2% | ACHN renal -95.9% | CAKI-1 renal -50.8% | CCRF-CEM leukemia 6.32% | MOLT-4 leukemia 2.54% | SR leukemia -9.8% | RPMI-8226 leukemia 2.68% | OVCAR-8 ovarian -9.16% | OVCAR-5 ovarian -33.3% | OVCAR-4 ovarian -39.7% | SK-OV-3 ovarian -18.9% | IGROV1 ovarian -5.43% | OVCAR-3 ovarian -48.2% | HS 578T breast -7.86% | NCI/ADR-RES ovarian -24.8%

Cc1nn(-c2ccccc2)c2ncn(CC(=O)N/N=C/c3c[nH]c4ccccc34)c(=O)c12
inactive: SK-MEL-2 melanoma 86.3% | EKVX NSCLC 61.2% | SN12C renal 89.7% | TK-10 renal 107% | ACHN renal 85.2% | CAKI-1 renal 71.9% | A498 renal 79.5% | CCRF-CEM leukemia 85% | MOLT-4 leukemia 55.8% | RPMI-8226 leukemia 73.2% | OVCAR-8 ovarian 89.1% | OVCAR-5 ovarian 103% | OVCAR-4 ovarian 83.2% | SK-OV-3 ovarian 106% | IGROV1 ovarian 106% | OVCAR-3 ovarian 84.3% | HS 578T breast 72.7% | NCI/ADR-RES ovarian 101%

Cc1cccc2cc(-c3cc(-c4ccccc4)nc(=O)[nH]3)c(Cl)nc12
inactive: SK-MEL-2 melanoma 102% | EKVX NSCLC 84.6% | SN12C renal 84% | TK-10 renal 110% | ACHN renal 91.8% | CAKI-1 renal 87.2% | A498 renal 94.5% | MOLT-4 leukemia 61.3% | RPMI-8226 leukemia 17.8% | OVCAR-8 ovarian 72.8% | OVCAR-5 ovarian 93% | OVCAR-4 ovarian 103% | SK-OV-3 ovarian 118% | IGROV1 ovarian 101% | OVCAR-3 ovarian 91.4% | HS 578T breast 89.8% | NCI/ADR-RES ovarian 73.5%
active: CCRF-CEM leukemia 8.46%

N#Cc1c(NC(=O)c2ccc(C(O)(C(F)(F)F)C(F)(F)F)cc2)sc2c1CCC(=O)C2
inactive: A498 renal 13.6%
active: SK-MEL-2 melanoma -27.4% | EKVX NSCLC -89.6% | UO-31 renal -98.8% | TK-10 renal 2.24% | ACHN renal -98.3% | CAKI-1 renal -68.9% | CCRF-CEM leukemia 1.92% | MOLT-4 leukemia -40.9% | SR leukemia -6.36% | RPMI-8226 leukemia 6.42% | OVCAR-8 ovarian -7.08% | OVCAR-5 ovarian -60.8% | OVCAR-4 ovarian -29.6% | SK-OV-3 ovarian -38.9% | IGROV1 ovarian -27.6% | OVCAR-3 ovarian -53.1% | HS 578T breast -22% | NCI/ADR-RES ovarian -60.4%

O=C1Nc2ccc(Cl)cc2/C1=C/c1ccc(OCc2ccc(Br)cc2F)cc1
active: ACHN renal 3.32% | A498 renal 4.76% | OVCAR-8 ovarian 5.33% | OVCAR-4 ovarian -20.5% | OVCAR-3 ovarian 0.51%
inactive: SK-MEL-2 melanoma 80% | EKVX NSCLC 41% | SN12C renal 34.2% | TK-10 renal 18.6% | CAKI-1 renal 28.9% | CCRF-CEM leukemia 43.1% | MOLT-4 leukemia 63.5% | RPMI-8226 leukemia 44.7% | OVCAR-5 ovarian 70.6% | SK-OV-3 ovarian 25.1% | IGROV1 ovarian 39.2% | NCI/ADR-RES ovarian 13.1%

COc1cc(/C=N/NC(=O)c2ccc3nc(-c4ccc(Cl)cc4)[nH]c3c2)cc(OC)c1OC
active: SK-MEL-2 melanoma -17.3% | EKVX NSCLC 9.25% | CAKI-1 renal 2.87% | A498 renal -31.1% | CCRF-CEM leukemia -4.37% | MOLT-4 leukemia 3.96% | SR leukemia -6.5% | RPMI-8226 leukemia -23.9% | OVCAR-8 ovarian -62.7% | OVCAR-4 ovarian -51.6% | SK-OV-3 ovarian -25% | IGROV1 ovarian 7.62% | OVCAR-3 ovarian -90% | HS 578T breast -52.1%
inactive: UO-31 renal 58.9% | TK-10 renal 37.4% | ACHN renal 30.1% | NCI/ADR-RES ovarian 75.7%

Cc1nc2c(cnn2-c2ccccc2)c(=O)n1-c1ccc(NC(=O)c2ccc(F)cc2)cc1
inactive: SK-MEL-2 melanoma 77.9% | EKVX NSCLC 30.2% | SN12C renal 74.4% | TK-10 renal 71% | ACHN renal 61% | CAKI-1 renal 65.7% | A498 renal 86.8% | CCRF-CEM leukemia 34.8% | RPMI-8226 leukemia 35.2% | OVCAR-8 ovarian 63.7% | OVCAR-5 ovarian 97.9% | OVCAR-4 ovarian 40.1% | SK-OV-3 ovarian 111% | IGROV1 ovarian 73.5% | OVCAR-3 ovarian 85.4% | HS 578T breast 78.7% | NCI/ADR-RES ovarian 42.8%

COc1cccc(/C=N/NC(=O)c2ccc3nc(-c4ccc(Cl)cc4)[nH]c3c2)c1O
inactive: NCI/ADR-RES ovarian 50.7%
active: SK-MEL-2 melanoma -95.1% | EKVX NSCLC -53.8% | UO-31 renal -2.17% | TK-10 renal -11.1% | ACHN renal -34% | CAKI-1 renal -66.1% | A498 renal -69.1% | CCRF-CEM leukemia -40.6% | MOLT-4 leukemia -50.4% | RPMI-8226 leukemia -50.5% | OVCAR-8 ovarian -84.6% | OVCAR-5 ovarian -63% | OVCAR-4 ovarian -36.3% | SK-OV-3 ovarian -84.6% | IGROV1 ovarian -77.2% | OVCAR-3 ovarian -87.4% | HS 578T breast -54.7%

COc1cc2c(cc1OC)CN(CCCCOc1cc(O)c3c(=O)cc(-c4ccccc4)oc3c1)CC2
active: SR leukemia -13.8%
inactive: SK-MEL-2 melanoma 66.6% | EKVX NSCLC 76.6% | UO-31 renal 51% | TK-10 renal 117% | ACHN renal 66.8% | CAKI-1 renal 56.9% | A498 renal 127% | CCRF-CEM leukemia 32.2% | MOLT-4 leukemia 20.2% | RPMI-8226 leukemia 24.1% | OVCAR-5 ovarian 114% | OVCAR-4 ovarian 30% | SK-OV-3 ovarian 74.5% | IGROV1 ovarian 95.8% | OVCAR-3 ovarian 94.9% | HS 578T breast 74.2% | NCI/ADR-RES ovarian 57.4%

O=C1Nc2ccc(F)cc2/C1=C/c1cccc(OCc2ccccc2)c1
inactive: EKVX NSCLC 18.4% | SN12C renal 20.2% | TK-10 renal 70.9% | ACHN renal 22.4% | CAKI-1 renal 25.9% | A498 renal 80.2% | OVCAR-8 ovarian 24.6% | OVCAR-4 ovarian 36.4% | SK-OV-3 ovarian 66.7% | IGROV1 ovarian 36.6%
active: SK-MEL-2 melanoma -23.1% | CCRF-CEM leukemia -4.49% | MOLT-4 leukemia 1.81% | RPMI-8226 leukemia -28.1% | OVCAR-3 ovarian 7.98% | NCI/ADR-RES ovarian -13.9%

COc1cc(OC(F)(F)F)ccc1C(=O)Nc1sc2c(c1C#N)CCC(=O)C2
inactive: SK-MEL-2 melanoma 105% | EKVX NSCLC 46.7% | UO-31 renal 62.4% | TK-10 renal 94.2% | ACHN renal 87.1% | CAKI-1 renal 71.6% | A498 renal 137% | CCRF-CEM leukemia 18.3% | MOLT-4 leukemia 90.8% | SR leukemia 15.1% | RPMI-8226 leukemia 51.7% | OVCAR-8 ovarian 93% | OVCAR-5 ovarian 138% | OVCAR-4 ovarian 62.1% | SK-OV-3 ovarian 81.2% | IGROV1 ovarian 112% | OVCAR-3 ovarian 112% | HS 578T breast 75.9% | NCI/ADR-RES ovarian 75.1%

Cc1ccc(-c2nc(Nc3ccc(S(N)(=O)=O)cc3)c3ccccc3n2)cc1
inactive: EKVX NSCLC 65.9% | SN12C renal 68.7% | UO-31 renal 54.5% | TK-10 renal 104% | ACHN renal 42.8% | CAKI-1 renal 36.5% | A498 renal 61.3% | CCRF-CEM leukemia 25.7% | MOLT-4 leukemia 11.2% | SR leukemia 14.6% | RPMI-8226 leukemia 29.2% | OVCAR-8 ovarian 63.2% | OVCAR-5 ovarian 68.9% | OVCAR-4 ovarian 61.7% | SK-OV-3 ovarian 114% | IGROV1 ovarian 66.7% | OVCAR-3 ovarian 61.9% | HS 578T breast 90.1% | NCI/ADR-RES ovarian 54.7%

Nc1nc(-c2ccccc2)cc(-c2cc3ccccc3nc2Cl)n1
inactive: SK-MEL-2 melanoma 97.1% | EKVX NSCLC 80.1% | SN12C renal 83% | TK-10 renal 111% | ACHN renal 89.1% | CAKI-1 renal 80.1% | A498 renal 108% | MOLT-4 leukemia 59.2% | RPMI-8226 leukemia 19.2% | OVCAR-8 ovarian 83.9% | OVCAR-5 ovarian 97.8% | OVCAR-4 ovarian 96% | SK-OV-3 ovarian 99.2% | IGROV1 ovarian 97.9% | OVCAR-3 ovarian 67.7% | HS 578T breast 82.8% | NCI/ADR-RES ovarian 80.7%
active: CCRF-CEM leukemia 1.2%

C/C(=C\CSc1ccccc1C(=O)O)CCCC(C)CCCC(C)CCCC(C)C (stereo unspecified)
active: SK-MEL-2 melanoma -12%
inactive: EKVX NSCLC 43.3% | UO-31 renal 49.5% | TK-10 renal 87.7% | ACHN renal 37.5% | CAKI-1 renal 45.1% | A498 renal 97.4% | CCRF-CEM leukemia 29.8% | MOLT-4 leukemia 16.3% | SR leukemia 18.7% | RPMI-8226 leukemia 35% | OVCAR-8 ovarian 54% | OVCAR-5 ovarian 115% | OVCAR-4 ovarian 57.3% | SK-OV-3 ovarian 96.5% | IGROV1 ovarian 76.1% | OVCAR-3 ovarian 74.4% | HS 578T breast 56% | NCI/ADR-RES ovarian 43.1%

N#Cc1c(NC(=O)c2ccc(C(F)(F)F)c(Cl)c2)sc2c1CCC(=O)C2
active: SK-MEL-2 melanoma -9.04% | EKVX NSCLC -79.9% | UO-31 renal -98.8% | ACHN renal -96.5% | CAKI-1 renal -72% | CCRF-CEM leukemia 5.53% | SR leukemia -11.8% | RPMI-8226 leukemia 0.426% | OVCAR-5 ovarian -8.2% | OVCAR-4 ovarian -21.1% | SK-OV-3 ovarian -30.1% | IGROV1 ovarian -35.3% | OVCAR-3 ovarian -57% | HS 578T breast -26% | NCI/ADR-RES ovarian -48.9%
inactive: TK-10 renal 16% | A498 renal 74.1%

Cn1cc(-c2cc(N)n3nc(-c4c[nH]c5ccc(Br)cc45)cc3n2)c2cc(Br)cnc21
active: SK-MEL-2 melanoma -83.6% | EKVX NSCLC -84.1% | UO-31 renal -70.9% | TK-10 renal -81.9% | ACHN renal -93.2% | CAKI-1 renal -69.1% | A498 renal -86.5% | CCRF-CEM leukemia -32.1% | MOLT-4 leukemia -28.6% | SR leukemia -15.6% | RPMI-8226 leukemia -6.39% | OVCAR-8 ovarian -41.6% | OVCAR-5 ovarian -61.9% | OVCAR-4 ovarian -41.1% | SK-OV-3 ovarian -55.9% | IGROV1 ovarian -21.6% | OVCAR-3 ovarian -90.4% | NCI/ADR-RES ovarian -60%

N#Cc1c(NC(=O)c2ccc(C(F)(F)F)cc2)sc2c1CCC(O)=C2
active: SK-MEL-2 melanoma 8.44% | CCRF-CEM leukemia 6.68% | SR leukemia 8.2% | RPMI-8226 leukemia 9.09% | NCI/ADR-RES ovarian -33.5%
inactive: EKVX NSCLC 16.9% | UO-31 renal 23.9% | TK-10 renal 71.9% | ACHN renal 44.1% | CAKI-1 renal 31.9% | A498 renal 74.2% | MOLT-4 leukemia 13.8% | OVCAR-8 ovarian 28.9% | OVCAR-5 ovarian 82.8% | OVCAR-4 ovarian 41.6% | SK-OV-3 ovarian 17.9% | IGROV1 ovarian 38.3% | OVCAR-3 ovarian 18.8%
